The list is not random: actives were taken first. Their share in the collection is about 0.54%.
Menin-MLL FL inh: inhibitors of human menin-MLL interaction, wild-type MLL peptide; AID 1766; 290,000 tested, under 10 active; Fluorescence polarization, fluorescein-MLL peptide displacement from menin; FP activity change, % at 61.4 µM; active = well fitted curve in the direction sought with a large enough effect in the polarisation, not every such curve was filed as active; inconclusive = small, poorly fitted or top-dose-only effect, or effect the other way, or a change in a side signal; inactive = no such curve, though single readings can be large or run the other way; the % refers to the polarisation
LDHA block: LDHA (human) enzyme inhibition | P00338 | purified LDHA, NADH/diaphorase-resazurin fluorescence; hits give low values | activity change, % (values are at about 110 or 230 µM) | 480,000 compounds, 0.15% hits | AID 1347041; in the data active = activity change below about -30%; inconclusive = mostly about -25% to -30%
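Enzyme activity of human lactate dehydrogenase 5 (2 nM; 0.06 mM NADH, 0.2 mM pyruvate, 5 min, RT) is measured via a resazurin/diaphorase fluorescence readout of residual NADH.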
Menin-MLL TR inh: menin-MLL binding inhibition, Texas Red mutant peptide | O00255 | Menin + Texas Red MLL mutant peptide, fluorescence polarization | Potency, µM (doses to about 61.6 µM), usual class: inhibitors | 270,000 compounds, 0.23% hits | AID 1768; active = well fitted inhibition curve with a large enough effect in the polarisation, with a control signal flat, not every such curve was filed as active; inconclusive = small, poorly fitted or top-dose-only effect, or effect the other way, or a change in a side signal; inactive = no such curve, though single readings can be large or run the other way; the % refers to the polarisation
IDH1 R132H inh: blocks human mutant IDH1 R132H enzyme. 390,000 compounds, 0.093% hits. Potency, µM (doses to about 76.6 µM), actives largely listed as inhibitors. IDH1-R132H enzyme, NADPH consumption, diaphorase/resazurin fluorescence. AID 602179. O75874; active = well fitted inhibition curve with a large enough effect; inconclusive = small, poorly fitted or top-dose-only effect; inactive = no such curve, though single readings can be large or run the other way; note: nearly all actives have a fitted effect of over 65% in size
Target sequence (O75874 whole entry R132H, stated change not applied): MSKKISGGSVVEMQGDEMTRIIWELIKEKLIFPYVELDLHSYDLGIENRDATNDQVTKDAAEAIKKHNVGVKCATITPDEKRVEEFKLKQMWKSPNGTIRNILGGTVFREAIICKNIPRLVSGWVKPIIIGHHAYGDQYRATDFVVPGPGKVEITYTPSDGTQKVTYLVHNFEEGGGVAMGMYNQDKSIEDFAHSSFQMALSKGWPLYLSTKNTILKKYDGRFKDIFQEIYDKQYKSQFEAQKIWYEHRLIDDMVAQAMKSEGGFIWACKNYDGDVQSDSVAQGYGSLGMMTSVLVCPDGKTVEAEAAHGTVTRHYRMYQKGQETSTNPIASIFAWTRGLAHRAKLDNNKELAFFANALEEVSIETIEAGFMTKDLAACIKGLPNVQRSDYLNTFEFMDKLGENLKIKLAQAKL
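IDH1-R132H (0.5 ug/mL dispensed) in pH 7.5 Tris buffer was preincubated 30 min with compound, then given a substrate mix of 0.016 mM NADPH and 2 mM alpha-KG for 80 min at room temperature; remaining NADPH was read by diaphorase/resazurin fluorescence.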
Akt phos inh: inhibitors of Akt phosphorylation; Neuro2A IGF-stimulated pAkt S473 HTRF, 20 min; hits give low values; activity change, % for hits at 50 µM; 360,000 compounds, 0.32% hits; AID 651550; in the data active = activity change below about -80%; inconclusive = mostly about -51% to -80%
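Neuro2A cells in DMEM with 0.5% FBS, overnight at 37 deg C, given compound at single 50 µM final, then IGF (6 nM final) for 20 min at 37 deg C. Lysed; phospho-Akt Ser473 by HTRF after 24 h, 665/615 ratio.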
MLL CXXC-DNA inh: blocks binding of human MLL CXXC domain to DNA; Q03164; MLL-CXXC / FITC-HOXA9 DNA fluorescence polarization; Potency, µM (doses to about 115 µM), usual class: inhibitors; 290,000 compounds, 0.037% hits; AID 2662; active = well fitted inhibition curve with a large enough effect in the polarisation, with a control signal flat, not every such curve was filed as active; inconclusive = small, poorly fitted or top-dose-only effect, or effect the other way, or a change in a side signal; inactive = no such curve, though single readings can be large or run the other way; the % refers to the polarisation
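Steps: dispense CXXC domain solution (7 uM) → pin compounds or unlabeled HOX-A9 DNA control → 5 min ambient → add FLSN-HOX-A9 solution (50 nM) → spin → 30 min ambient → fluorescence polarization. Tris pH 7.5/NaCl/DTT/BSA buffer.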
Numbers stand for hits; ! = not confirmed by another sample.

What do the screens show for `O=C(NCc1ccccc1)N1CCN(C(=O)c2ccc3ccccc3c2)CC1`?
LDHA block: inactive

How did O=C(Cc1n[nH]c(=O)c2ccccc12)Nc1ccc(-c2nnc3n2CCCCC3)cc1 do in these assays?
Menin-MLL FL inh: inactive; LDHA block: inactive; Menin-MLL TR inh: inactive; IDH1 R132H inh: inactive; Akt phos inh: -110%; MLL CXXC-DNA inh: inactive

What do the screens show for `COc1cc(C(C(=O)NC2CCCC2)N(C(=O)c2snc(C(N)=O)c2N)c2ccccc2)cc(OC)c1OC` (configuration not stated)?
Menin-MLL FL inh: inactive; LDHA block: inactive; Menin-MLL TR inh: inactive; IDH1 R132H inh: inactive; Akt phos inh: inactive; MLL CXXC-DNA inh: inactive

Results for CCn1nc(C(=O)Nc2nc(-c3ccc(NC(C)=O)cc3)cs2)c2ccccc2c1=O ?
LDHA block: -31

How did Cc1ccc(C(C)NC(=O)C2CCN(CC(C)C)CC2)s1 (configuration not stated) do in these assays?
LDHA block: inactive

How did O=C(CN1C(=O)CNC1=O)Nc1cccc(C(F)(F)F)c1 do in these assays?
Menin-MLL FL inh: inactive; LDHA block: inactive; Menin-MLL TR inh: inactive; IDH1 R132H inh: inactive; Akt phos inh: -101%; MLL CXXC-DNA inh: inactive

Results for O=C(COc1ccc2ccccc2c1)Nc1cnc2ccccc2c1 ?
LDHA block: -33

How did COC(=O)c1sccc1NC(=O)CC1(C(=O)O)CCCCC1 do in these assays?
LDHA block: inactive

What do the screens show for `CN(C(=O)COC(=O)CNS(=O)(=O)/C=C/c1ccccc1)C1CCS(=O)(=O)C1` (configuration not stated)?
Menin-MLL FL inh: inactive; LDHA block: inactive; Menin-MLL TR inh: inactive; IDH1 R132H inh: inactive; Akt phos inh: -123%; MLL CXXC-DNA inh: inactive

Results for CCn1ncc(C(=O)Nc2ccc(S(=O)(=O)N3CCCC3)cc2)c1C ?
Menin-MLL FL inh: inactive; LDHA block: inactive; Menin-MLL TR inh: inactive; IDH1 R132H inh: inactive; Akt phos inh: -123%; MLL CXXC-DNA inh: inactive

Results for Fc1ccc2[nH]c3c(NCCN4CCOCC4)ncnc3c2c1 ?
Menin-MLL FL inh: inactive; LDHA block: -35; Menin-MLL TR inh: inactive; IDH1 R132H inh: inactive; Akt phos inh: inactive; MLL CXXC-DNA inh: inactive

Results for CCNC(=O)NC(=O)CN1CCN(c2oc(C3CC3)nc2C#N)CC1 ?
LDHA block: inactive

How did Cc1ccccc1CN1CCN(Cc2ccccc2C(F)(F)F)CC1 do in these assays?
Menin-MLL FL inh: inactive; LDHA block: -39; Menin-MLL TR inh: inactive; IDH1 R132H inh: inactive; Akt phos inh: inactive; MLL CXXC-DNA inh: inactive

Results for O=P(NC1CCCCC1)(c1ccccc1)c1ccccc1 ?
LDHA block: inactive; IDH1 R132H inh: inactive; Akt phos inh: inactive

Results for CNC(=O)CCS(=O)(=O)Cc1coc(-c2ccc(F)cc2)n1 ?
LDHA block: inactive

What do the screens show for `O=C(NC(=S)Nc1nc(-c2cccc3ccccc23)cs1)c1cc2ccccc2o1`?
Menin-MLL FL inh: inactive; LDHA block: inactive; Menin-MLL TR inh: 25.1µM; IDH1 R132H inh: inactive; Akt phos inh: inactive; MLL CXXC-DNA inh: inactive

How did N#CCCN(C(=O)Cn1nc(C(=O)O)c2ccccc2c1=O)c1ccccc1 do in these assays?
Menin-MLL FL inh: inactive; LDHA block: -32!; Menin-MLL TR inh: inactive; IDH1 R132H inh: inactive; Akt phos inh: inactive; MLL CXXC-DNA inh: inactive

What do the screens show for `Cc1nc2c(n1O)CCc1c-2no[n+]1[O-]`?
LDHA block: inactive

What do the screens show for `O=C(NCc1ccco1)C(c1ccncc1)N(C(=O)Cc1cccs1)c1ccccc1` (configuration not stated)?
Menin-MLL FL inh: inactive; LDHA block: inactive; Menin-MLL TR inh: inactive; IDH1 R132H inh: inactive; Akt phos inh: inactive; MLL CXXC-DNA inh: inactive

Results for C=CCn1c(=O)n(CCC#N)c(=O)n(CCC#N)c1=O ?
Menin-MLL FL inh: inactive; LDHA block: inactive; Menin-MLL TR inh: inactive; IDH1 R132H inh: inactive; Akt phos inh: -99%; MLL CXXC-DNA inh: inactive

What do the screens show for `CCC[C@@H]1C[C@@]1(CCC)C(NC(=O)OCc1ccccc1)c1ccc(-c2ccccc2)cc1` (some centres not stated)?
Menin-MLL FL inh: inactive; Menin-MLL TR inh: inactive

Results for Cc1nn(Cc2ccc(F)cc2)c(C)c1NC(=O)c1cnn2c1NC(c1ccccc1)CC2C(F)(F)F (configuration not stated) ?
Menin-MLL FL inh: inactive; LDHA block: inactive; Menin-MLL TR inh: inactive; IDH1 R132H inh: inactive; Akt phos inh: inactive; MLL CXXC-DNA inh: inactive

What do the screens show for `CCC(=O)N1CCN(c2ccc(Cl)cc2NC(=O)Cc2ccc(Cl)cc2)CC1`?
Menin-MLL FL inh: inactive; LDHA block: inactive; Menin-MLL TR inh: inactive; IDH1 R132H inh: inactive; Akt phos inh: -85%; MLL CXXC-DNA inh: inactive

What do the screens show for `O=C(O)c1ccccc1-c1nc2ccccc2c(=O)[nH]1`?
Menin-MLL FL inh: inactive; LDHA block: inactive; Menin-MLL TR inh: inactive; IDH1 R132H inh: inactive; Akt phos inh: -105%; MLL CXXC-DNA inh: inactive

How did CCCCC(=O)N1CCCC(c2nc3c(nnn3Cc3cc(C)ccc3C)c(=O)[nH]2)C1 (configuration not stated) do in these assays?
Menin-MLL FL inh: inactive; LDHA block: inactive; Menin-MLL TR inh: inactive; IDH1 R132H inh: inactive; Akt phos inh: -118%; MLL CXXC-DNA inh: inactive

Results for Cc1nc(-c2cccc(N3CC(C(=O)Nc4cccc(C(F)(F)F)c4)CC3=O)c2)no1 (configuration not stated) ?
LDHA block: inactive

How did O=C(CCc1ccccc1)NC1(C(F)(F)F)C(=O)Nc2c1c(=O)[nH]c(=O)n2Cc1ccccc1 (configuration not stated) do in these assays?
LDHA block: -35

How did CSc1cccc(NC(=O)COc2coc(CN3CCSCC3)cc2=O)c1 do in these assays?
LDHA block: -38

How did COc1ccc(NC(=O)c2cc([N+](=O)[O-])ccc2O)cc1 do in these assays?
Menin-MLL FL inh: inactive; LDHA block: -38; Menin-MLL TR inh: inconclusive; IDH1 R132H inh: inactive; Akt phos inh: inactive; MLL CXXC-DNA inh: inactive

How did NC(=O)c1ccc(NC(=O)c2nccnc2N)cc1 do in these assays?
LDHA block: inactive

Results for COc1c(OC(C)=O)ccc(/C=C/c2ccc3cccc(OC)c3n2)c1[N+](=O)[O-] ?
Menin-MLL FL inh: inactive; LDHA block: inactive; Menin-MLL TR inh: inconclusive; IDH1 R132H inh: inconclusive; Akt phos inh: inactive; MLL CXXC-DNA inh: inactive

Results for CC(NC(=O)CCC1CCCC1)c1ccccn1 (configuration not stated) ?
LDHA block: inactive

How did OC(CC#CCN1CCCCCC1)(c1ccccc1)c1ccc(-c2ccccc2)cc1 (configuration not stated) do in these assays?
LDHA block: inactive
